High-throughput results as filed in PubChem BioAssay.
ALR H2O2 inh: inhibitors of human ALR sulfhydryl oxidase, primary screen, biochemical, H2O2 detection, HRP-luminol luminescence, single point. inhibition, % (no concentration beside the values). AID 485317, 2010. 290,000 compounds, 3.8% hits. purified ALR, DTT oxidation;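 active means mean replicate inhibition above about 79%, with every replicate also reaching it, limit read from the data; inconclusive means only one of the two criteria met; inactive means mean below limit and not every replicate reaching it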
PP1 counter: PP1-alpha phosphatase inhibitors, primary screen, counter-screen for PP5 inhibitor project, biochemical, fluorescence, OMFP substrate, single point. purified PP1alpha. inhibition, % at 6.7 µM. 320,000 compounds, 0.9% hits;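 active means inhibition above the mean inhibition of all tested compounds plus 3 SD, computed separately for each screening campaign, cut at about 15% in these data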
CSC inhib: cancer stem cell viability inhibitors, primary screen, luminescence; inhibition, % at 7.5 µM; cancer stem cell-like cells viability; 300,000 compounds, 1.1% hits; in the data active means inhibition above about 75%; inconclusive means no clear call, values can overlap the other calls; tested in HMLE shEcad cells
PP5 inh: PP5 phosphatase inhibitors, primary screen, biochemical, fluorescence; Serine/threonine-protein phosphatase 5 (Homo sapiens), P53041; purified PP5c, OMFP substrate fluorescence; AID 1987, 2009; 320,000 compounds, 0.18% hits; inhibition, % at 6.7 µM;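 active means inhibition above the campaign's mean inhibition across all tested compounds plus 3 SD, cut at about 9.5% in these data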
Target sequence (P53041 whole entry, looked up): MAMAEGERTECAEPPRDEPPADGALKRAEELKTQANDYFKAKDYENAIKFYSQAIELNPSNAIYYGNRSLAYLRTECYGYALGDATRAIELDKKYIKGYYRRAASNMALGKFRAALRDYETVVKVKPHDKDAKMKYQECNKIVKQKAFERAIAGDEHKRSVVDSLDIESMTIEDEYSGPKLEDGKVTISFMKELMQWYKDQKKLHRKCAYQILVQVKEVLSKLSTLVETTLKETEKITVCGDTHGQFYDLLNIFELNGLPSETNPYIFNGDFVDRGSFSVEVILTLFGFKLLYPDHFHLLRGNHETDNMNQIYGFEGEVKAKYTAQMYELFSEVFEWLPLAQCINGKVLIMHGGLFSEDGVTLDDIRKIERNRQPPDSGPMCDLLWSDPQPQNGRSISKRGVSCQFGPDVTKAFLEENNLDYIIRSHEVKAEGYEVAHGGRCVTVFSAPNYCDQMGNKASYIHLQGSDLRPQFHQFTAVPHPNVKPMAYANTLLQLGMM
Calb FLC: C. albicans growth inhibition with fluconazole, primary screen, CaCi-2 strain, Alamar Blue fluorescence; C. albicans CaCi-2 (fluconazole-resistant clinical isolate) + fluconazole, 48 h; growth inhibition, % (concentration not given with the values); 300,000 compounds, 0.57% hits;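 active means growth inhibition above about 58% in most replicates, limit read from the data, passing the limit was not always enough; inconclusive means exactly half the replicates above a set limit; inactive means most replicates below a set limit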;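 further: all wells also contain fluconazole at 8 µg/ml as a sub-toxic cotreatment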
Hits are given with their value; – = inactive; ? = inconclusive; · = no result shown. The list is not random: actives were taken first. Their share in the collection is about 5.4%.

SMILES | ALR H2O2 inh | PP1 counter | CSC inhib | PP5 inh | Calb FLC
C=CCN1CCN(C(=O)CSc2ccccc2)CC1 | – | – | – | – | –
CC1CCN(CCCNC(=O)c2ccc3c(=O)n(Cc4ccc(Cl)cc4)c(=S)[nH]c3c2)CC1 | – | – | 88 | – | –
Cc1scc(C(=O)N/N=C/c2ccc([N+](=O)[O-])o2)c1C | – | – | · | – | 90
C[C@@H]1CN([C@H](C)CO)C(=O)Cc2cc(NS(=O)(=O)c3ccc(F)cc3)ccc2O[C@H]1CN(C)Cc1ccc(C(=O)O)cc1 | – | · | · | · | ·
O=C1C(Cl)=C(N2CCCCC2)C(=O)C(Cl)=C1c1cnc(N2CCCCC2)s1 | · | · | · | · | –
COc1ccc(-c2cc(C(=O)N3CCCC(C(F)(F)F)C3)c3ccccc3n2)cc1 (centres undefined) | – | – | · | – | ·
CC1CC(C)CN(C(=O)Nc2ccc(Br)cc2)C1 (centres undefined) | · | – | – | – | –
CCOC(=O)c1[nH]c2ccccc2c1NC(=S)Nc1ccccc1 | 98 | – | – | – | –
O=C(c1ccccc1Br)N1CCc2c([nH]c3ccccc23)C1 | 83.3 | – | – | – | –
Cc1cc2n(n1)C(c1sccc1C)Nc1ccccc1-2 (centres undefined) | 90.6 | – | – | – | –
Cc1nc2n(n1)CC(O)CS2 (centres undefined) | – | – | – | – | –
COc1cc(/C=C/CN2CCN(CCC(C)C)C(CCO)C2)ccc1O (centres undefined) | 94.0 | – | – | – | –
Cc1ccc(-c2cc3c(nn2)-c2ccccc2C3=O)cc1 | – | – | – | – | –
COc1cc(NC(=O)N2c3ccccc3Sc3ccccc32)c(C(=O)O)cc1OC | 99 | – | – | – | –
CC(=O)Nc1ccc(S(=O)(=O)Nc2ccc(S(=O)(=O)Nc3ncccn3)cc2)cc1 | – | – | – | – | –
CCN(c1ccc(NC(=O)c2cccc(S(=O)(=O)N3CCN(C)CC3)c2)cc1)C(C)C | 99.3 | – | – | – | –
COc1cccc([C@@H]2CC=C(C(=O)O)[C@H](c3cccc(Cl)c3)N2S(=O)(=O)c2ccc(C)cc2)c1 | – | – | – | – | ·
O=C(NC(=S)Nc1ncc(Br)cc1Br)c1cncc(Br)c1 | – | – | – | – | –
CN1C(=O)/C(=C/c2ccc(O)c([N+](=O)[O-])c2)NC1=S | – | – | – | – | –
CCN(CCCNc1ncnc2nc[nH]c12)c1cccc(C)c1 | 99 | – | – | – | –
O=C(CSc1nc2ccccc2c(=O)n1-c1ccc(F)c(Cl)c1)Nc1cccc(S(=O)(=O)N2CCOCC2)c1 | 98 | – | – | – | –
COc1ccc(S(=O)(=O)N/N=C/c2ccc(OCCN3CCOCC3)c(OC)c2)cc1 | – | – | · | – | –
C[C@@H]1C[C@H]2[C@@H]3C[C@H](F)C4=CC(=O)C(Cl)=C[C@]4(C)[C@@]3(F)[C@@H](O)C[C@]2(C)[C@@]1(O)C(=O)CO | – | – | – | – | –
COc1ccc(C2CC(c3ccccc3)=NN2C(=O)CN2N=NC3C(=O)N(c4cccc(F)c4)C(=O)C32)cc1 (centres undefined) | – | 17 | – | – | –
COc1ccc(Nc2cc(C)nc(NCc3ccccc3)n2)cc1 | 75 | – | – | – | –
SMILES | ALR H2O2 inh | PP1 counter | CSC inhib | PP5 inh | Calb FLC
C=C[C@@H]1c2cc(C)ccc2N(S(=O)(=O)c2ccc(C)cc2)[C@H](c2ccc(OC(C)=O)cc2)C1(C#N)C#N | – | – | 113 | – | ·
C/C(=N\NC(=O)CCCNc1cccc(C)c1)c1ccncc1 | 93 | – | – | – | –
Cc1cccn2c(=O)c3cc(C(=O)NCCc4ccccc4)c(=N)n(Cc4ccco4)c3nc12 | – | – | – | – | –
COc1ccc(NC(=O)CSc2nccn2-c2cccc(OC)c2)cc1 | 97.7 | – | – | – | –
N=c1c2c3c(sc2ncn1Cc1ccco1)CCCCC3 | 92.2 | – | – | – | –
CCCCc1ncc(CN2CCN(Cc3ccc(C)cc3)C(CCO)C2)[nH]1 (centres undefined) | – | – | – | – | –
O=C(C[C@@H]1C/C=C/CC[C@H](Cc2ccc(F)cc2)C(=O)OC[C@@H](Cc2ccccc2)NC1=O)N[C@H](CO)Cc1ccccc1 | – | · | 105 | · | ·
COc1ccccc1-c1nnc(SCC(=O)Nc2ccc3[nH]c(=O)[nH]c3c2)n1N | 98.5 | – | – | – | ·
Cc1cc(=O)[nH]c(N/N=C/c2ccccn2)n1 | – | – | 107 | – | –
O=C(O)/C=C/C(=O)NCCNc1ncc(C(F)(F)F)cc1Cl | – | – | – | – | –
O=C(Nc1ccc(Cl)c(Cl)c1)N(CCCN1CCOCC1)Cc1cccs1 | · | – | – | – | –
COc1ccc(Cl)cc1NC(=O)COC(=O)CCNC(C)=O | – | – | – | – | –
O=C(CN1C(=O)NC2(CCCC2)C1=O)Nc1cc(Cl)ccc1N1CCCC1 | 87 | – | – | – | –
CC(=O)c1ccc(N2CCN(C(=O)c3ccc(OCc4c(C)noc4C)cc3)CC2)cc1 | – | – | – | – | –
Cc1ccc(C)c(NC(NC(=O)c2cccnc2)C(Cl)(Cl)Cl)c1 (centres undefined) | – | – | – | – | ?
O=C(CSc1ccc(-c2ccc(F)cc2)nn1)NCc1ccco1 | – | – | – | – | –
O=C(NCC(c1cccnc1)N1CCN(c2ccccc2)CC1)OCc1ccccc1 (centres undefined) | 76 | – | – | – | –
Cc1ccc(-c2[nH]c(-c3ccccc3)nc2SCC(=O)NCC2CCCO2)cc1 (centres undefined) | – | – | – | – | –
CCOC(=O)N1CCN(C(=O)c2ccc3c(c2)N(Cc2ccc(F)cc2)CCS3)CC1 | 97.6 | – | – | – | –
N#Cc1ccc(C2=NC(C(F)(F)F)(C(F)(F)F)c3c(n(Cc4ccco4)c(=O)[nH]c3=O)N2)cc1 | 96 | – | – | – | –
COc1cc(N)c(Cl)cc1C(=O)OCC(=O)N(C)C1CCCCC1 | · | – | – | – | ·
O=C(c1cnn(C(=O)c2cccc(S(=O)(=O)N3CCOCC3)c2)c1)c1ccccc1O | 89.7 | – | – | – | –
CCOc1cccc(C2C(C(=O)c3ccc(C)o3)=C(O)C(=O)N2Cc2ccncc2)c1 (centres undefined) | – | – | – | – | –
CC1(C)OC(=O)C(=CNCC(O)c2ccccc2)C(=O)O1 (centres undefined) | – | – | – | – | –
CC12CCC(C(=O)NNc3ccccc3)(C(=O)C1=O)C2(C)C (centres undefined) | 98.2 | – | – | – | –
SMILES | ALR H2O2 inh | PP1 counter | CSC inhib | PP5 inh | Calb FLC
CN(CC(=O)Nc1ccc(F)cc1)C(=O)COc1ccc([N+](=O)[O-])cc1Cl | – | – | – | – | ?
COc1cccc(NC(=O)CSc2nnc(Cc3ccc(C)cc3)c(=O)n2N)c1 | 98.5 | – | – | – | –
O=c1cnnc(N/N=C/c2ccccn2)[nH]1 | – | – | 120 | – | 95
C=CCc1cccc(CNc2ccc(Br)cc2)c1O | 98 | – | – | – | ?
CC(C)Cn1c(SCC(=O)N(C)C2CCS(=O)(=O)C2)nc2cc(Cl)ccc2c1=O (centres undefined) | · | – | – | – | –
Cc1noc(/C=C/c2ccccn2)c1[N+](=O)[O-] | – | – | – | – | 84.8
Fc1ccc(F)c(C2=NNC(=NCC3CCCO3)SC2)c1 (centres undefined) | – | – | – | – | –
Cc1ccc2ccc(C(Nc3ccccn3)c3ccccc3)c(O)c2n1 (centres undefined) | · | – | · | – | –
COc1ccccc1CNC(=O)C(=O)NCCC1CCCCN1S(=O)(=O)c1cccs1 (centres undefined) | – | – | – | – | –
O=C(N/N=C\c1ccc2c(c1)OCO2)c1ccc(Cn2cc(Br)c([N+](=O)[O-])n2)o1 | – | – | 84.5 | – | –
